Laboratory results published in PubChem BioAssay (Tox21).
Results filed as inconclusive are left out. Activity calls are given as the source filed them. Unless noted, the call rests on the fitted dose curve; in most records, active means well fitted curve in the direction sought with a large enough effect in the repeat runs; inconclusive means weak or mixed curves; inactive means no such curve, though single readings can be large; an effect the other way counts as inactive or inconclusive.

How the values were obtained:
[1] = molecular target: Progesterone receptor (Homo sapiens) (UniProt P06401); experiment: qHTS assay to identify small molecule agonists of the progesterone receptor (PR) signaling pathway (AID 1346784; calls by dose curve; further: nearly all actives have a fitted effect of over 30% in size)
Sequence of Progesterone receptor (Homo sapiens) (P06401 whole entry, looked up): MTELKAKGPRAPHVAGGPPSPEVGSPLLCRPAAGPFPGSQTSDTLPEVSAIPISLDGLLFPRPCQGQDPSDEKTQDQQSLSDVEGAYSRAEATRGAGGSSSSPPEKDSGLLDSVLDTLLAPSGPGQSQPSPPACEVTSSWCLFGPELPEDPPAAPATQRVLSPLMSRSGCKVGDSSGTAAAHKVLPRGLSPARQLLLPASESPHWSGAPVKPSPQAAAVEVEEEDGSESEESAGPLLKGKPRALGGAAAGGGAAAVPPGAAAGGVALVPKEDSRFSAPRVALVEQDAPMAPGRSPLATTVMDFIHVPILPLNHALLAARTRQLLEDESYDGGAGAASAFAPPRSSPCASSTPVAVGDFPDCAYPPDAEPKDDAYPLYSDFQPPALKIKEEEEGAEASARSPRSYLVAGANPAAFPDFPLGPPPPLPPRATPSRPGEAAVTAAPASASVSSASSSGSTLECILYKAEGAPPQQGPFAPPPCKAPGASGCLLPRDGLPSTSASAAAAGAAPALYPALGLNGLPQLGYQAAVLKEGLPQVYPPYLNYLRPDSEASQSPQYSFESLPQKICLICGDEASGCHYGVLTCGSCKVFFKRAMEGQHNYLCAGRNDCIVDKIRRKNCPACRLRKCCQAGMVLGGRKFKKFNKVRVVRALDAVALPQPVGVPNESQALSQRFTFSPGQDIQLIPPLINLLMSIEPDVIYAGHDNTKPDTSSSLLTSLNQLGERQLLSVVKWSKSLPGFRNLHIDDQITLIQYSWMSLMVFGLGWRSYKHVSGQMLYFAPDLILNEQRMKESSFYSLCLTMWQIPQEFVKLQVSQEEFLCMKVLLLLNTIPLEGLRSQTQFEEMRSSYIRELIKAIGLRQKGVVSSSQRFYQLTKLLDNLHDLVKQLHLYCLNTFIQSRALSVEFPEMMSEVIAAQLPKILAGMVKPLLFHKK
Procedure, shortened: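 Agonist qHTS: compounds pinned onto 3,000 PR-UAS-bla HEK 293T cells per well in charcoal-stripped serum medium, 16hr at 37C, then beta-lactamase activity measured by LiveBLAzer FRET fluorescence after 2 hours at room temperature.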

[2] = molecular target: Progesterone receptor (Homo sapiens) (UniProt P06401); experiment: qHTS assay to identify small molecule antagonists of the progesterone receptor (PR) signaling pathway (AID 1346795; active means well fitted inhibition curve with a large enough effect in the signal ratio in the repeat runs, not every such curve was filed as active; the % refers to the signal ratio)
Procedure, shortened: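 Antagonist mode with agonist R5020 at 1 nM final and 16 hr incubation at 37C. Reporter was beta-lactamase driven by UAS in HEK293T (PR-UAS-bla), 2% charcoal-stripped serum; signal from LiveBLAzer FRET substrate, 2 hr at room temperature.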

[3] = qHTS assay to identify small molecule antagonists of the progesterone receptor (PR) signaling pathway - cell viability counter screen (AID 1346798); further: series mostly up to about 92 µM; nearly all actives have a fitted effect of over 50% in size
Procedure, shortened: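 Cytotoxicity read as CellTiter-Glo luminescence (30 min, room temperature) in the same wells as the beta-lactamase readout. HEK293T PR-UAS-bla cells in charcoal-stripped 2% FBS received compound and R5020, then 16 h at 37C, 5% CO2.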

[4] = qHTS assay to identify small molecule agonists of the progesterone receptor (PR) signaling pathway - cell viability counter screen (AID 1346799; calls by dose curve; further: nearly all actives have a fitted effect of over 45% in size)
Procedure, shortened: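 Cytotoxicity measured by CellTiter-Glo luminescence (30 min, RT) in the same wells as the PR beta-lactamase agonist read. Those HEK293T cells had 16 h compound treatment at 37 C in 2% charcoal-stripped FBS medium.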

[5] = qHTS assay to identify small molecule antagonists of the TGF-beta/Smad signaling pathway - cell viability counter screen (AID 1346824); further: nearly all actives have a fitted effect of over 50% in size
Procedure, shortened: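 SBE-bla HEK 293T cells were plated overnight at 37 C, then given compounds in DMSO plus TGF-beta1 (added as 0.25 ng/mL solution) for 5 hr. After the bla read, CellTiter-Glo was added to the same wells and luminescence read after 30 min at room temperature.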

[6] = qHTS assay to identify small molecule agonists of the TGF-beta/Smad signaling pathway - cell viability counter screen (AID 1346829); further: top concentration of the series differs between compounds; nearly all actives have a fitted effect of over 45% in size
Procedure, shortened: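 After overnight seating at 37 C and 5% CO2, reporter cells got compounds for 5 hr and FRET substrate for 2 hr; cell viability then came from CellTiter-Glo luminescence.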

[7] = qHTS assay to identify small molecule agonists of the TGF-beta/Smad signaling pathway (AID 1346859; active means well fitted activation curve with a large enough effect in the signal ratio in the repeat runs, not every such curve was filed as active; the % refers to the signal ratio; further: series mostly up to about 77 µM)
Procedure, shortened: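 Fluorescence (ex 405 nm; em 460 and 530 nm) was read 2 h after LiveBLAzer FRET substrate at RT. The preceding compound treatment of overnight-plated SBE-bla HEK293T cells lasted 5 h at 37 C.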

[8] = molecular target: Thyrotropin-releasing hormone receptor (Homo sapiens) (UniProt P34981); experiment: qHTS assay to identify small molecule antagonists of the thyrotropin-releasing hormone receptor (TRHR) signaling pathway (AID 1346877; active means well fitted inhibition curve with a large enough effect in the repeat runs, not every such curve was filed as active; further: series mostly up to about 51 µM)
Sequence of Thyrotropin-releasing hormone receptor (Homo sapiens) (P34981 whole entry, looked up): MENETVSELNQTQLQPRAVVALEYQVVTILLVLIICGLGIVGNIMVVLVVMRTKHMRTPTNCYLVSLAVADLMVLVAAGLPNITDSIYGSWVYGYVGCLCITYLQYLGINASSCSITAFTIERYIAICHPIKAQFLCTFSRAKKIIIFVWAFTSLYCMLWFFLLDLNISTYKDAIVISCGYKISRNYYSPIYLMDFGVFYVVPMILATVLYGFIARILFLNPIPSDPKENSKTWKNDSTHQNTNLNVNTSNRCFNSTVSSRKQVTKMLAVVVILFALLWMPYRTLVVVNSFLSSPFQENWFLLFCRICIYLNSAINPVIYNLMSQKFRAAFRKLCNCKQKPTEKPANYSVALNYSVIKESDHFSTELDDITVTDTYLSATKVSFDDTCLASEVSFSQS
Procedure, shortened: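 In this cell-based calcium flux format, HEK293 cells expressing TRHR received test compound for 5 min before the agonist TRH (1 nM final). Dye loading lasted 2 h at 37 °C.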

[9] = molecular target: Thyrotropin-releasing hormone receptor (Homo sapiens) (UniProt P34981); experiment: qHTS assay to identify small molecule agonists of the thyrotropin-releasing hormone receptor (TRHR) signaling pathway (AID 1346891; calls by dose curve; further: series mostly up to about 58 µM)
Procedure, shortened: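 Agonist-mode intracellular calcium readout: kinetic fluorescence over 3 min at 1 s intervals after compound addition to TRHR-HEK293 cells (18 h seeded, 2 h dye-loaded at 37 C). Fifteen concentrations, triplicates.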

[10] = Human pregnane X receptor (PXR) small molecule agonists, qHTS cell viability counter screen (AID 1346977); further: nearly all actives have a fitted effect of over 50% in size
Procedure, shortened: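 Same-well viability read: CellTiter-Fluor added after 23 hr compound exposure, fluorescence measured 1 hr later. Cells were PXR-Luc HepG2 seeded at 2,000/well in 5% charcoal-stripped FBS medium, rested 5 hr before dosing at 37 C.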

[11] = Caspase-3/7 induction in HepG2 cells by small molecules, qHTS assay (AID 1346978); further: nearly all actives have a fitted effect of over 15% in size
Procedure, shortened: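 Wild-type HepG2 cells (2,000/well) were settled 5 h at 37 C, 5% CO2, then exposed to compounds in DMSO for 17 h. Caspase-3/7 activity was read by luminescence 30 min after adding Caspase-Glo 3/7 reagent at room temperature.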

[12] = Caspase-3/7 induction in CHO-K1 cells by small molecules, qHTS cell viability counter screen (AID 1346979); further: nearly all actives have a fitted effect of over 35% in size
Procedure, shortened: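 Cytotoxicity counter screen: CellTiter-Fluor added to compound-treated wild-type CHO-K1 cells at 16 h (37C, 5% CO2), fluorescence measured 1 h later; same wells as caspase-3/7 measurement.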

[13] = Caspase-3/7 induction in HepG2 cells by small molecules, qHTS cell viability counter screen (AID 1346981); further: series mostly up to about 92 µM; nearly all actives have a fitted effect of over 30% in size
Procedure, shortened: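 Counter screen for cytotoxicity: HepG2 exposed 16 hr to compounds, then CellTiter-Fluor viability signal (fluorescence, 1 hr reagent incubation).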

[14] = molecular target: Nuclear receptor subfamily 1 group I member 2 (Homo sapiens) (UniProt O75469); experiment: Human pregnane X receptor (PXR) small molecule agonists, qHTS assay (AID 1346982); further: nearly all actives have a fitted effect of over 35% in size
Sequence of Nuclear receptor subfamily 1 group I member 2 (Homo sapiens) (O75469 whole entry, looked up): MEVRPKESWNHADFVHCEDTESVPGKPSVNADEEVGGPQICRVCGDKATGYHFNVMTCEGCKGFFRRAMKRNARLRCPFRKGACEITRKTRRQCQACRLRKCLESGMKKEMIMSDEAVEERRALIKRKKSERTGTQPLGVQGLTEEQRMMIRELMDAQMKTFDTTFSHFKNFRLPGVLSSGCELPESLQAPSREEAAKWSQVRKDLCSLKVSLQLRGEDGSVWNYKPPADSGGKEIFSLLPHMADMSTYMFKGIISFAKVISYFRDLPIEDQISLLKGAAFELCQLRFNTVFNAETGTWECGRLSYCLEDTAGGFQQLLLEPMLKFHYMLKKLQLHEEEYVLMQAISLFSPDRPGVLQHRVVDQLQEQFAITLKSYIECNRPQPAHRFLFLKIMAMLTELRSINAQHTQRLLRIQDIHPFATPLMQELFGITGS
Procedure, shortened: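 Luminescence (ONE-Glo, 30 min RT) after 24 hr compound exposure of PXR-Luc HepG2 cells; cells rested 5 hr post-plating in 5% charcoal-stripped FBS medium.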

[15] = molecular target: Cytochrome P450 2D6 (Homo sapiens) (UniProt P10635); experiment: Cytochrome P450 Family 2 Subfamily D Member 6 (CYP2D6) small molecule antagonists: luciferase reporter qHTS assay (AID 1671196); further: series mostly up to about 120 µM; nearly all actives have a fitted effect of over 50% in size
Sequence of Cytochrome P450 2D6 (Homo sapiens) (P10635 whole entry, looked up): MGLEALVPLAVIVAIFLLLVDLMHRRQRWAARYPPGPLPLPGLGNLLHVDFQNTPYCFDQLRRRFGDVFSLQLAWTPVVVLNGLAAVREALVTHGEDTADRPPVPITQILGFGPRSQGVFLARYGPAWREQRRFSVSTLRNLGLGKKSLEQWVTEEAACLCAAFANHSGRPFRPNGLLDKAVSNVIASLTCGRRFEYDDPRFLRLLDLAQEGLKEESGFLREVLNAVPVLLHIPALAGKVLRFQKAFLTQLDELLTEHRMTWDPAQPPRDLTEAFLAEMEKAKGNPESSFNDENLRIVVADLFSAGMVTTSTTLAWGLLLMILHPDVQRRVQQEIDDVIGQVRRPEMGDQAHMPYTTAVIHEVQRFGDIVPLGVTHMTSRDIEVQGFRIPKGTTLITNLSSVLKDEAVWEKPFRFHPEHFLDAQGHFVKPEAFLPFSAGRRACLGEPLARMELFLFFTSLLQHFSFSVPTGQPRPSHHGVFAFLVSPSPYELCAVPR
Procedure, shortened: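 Inhibition of CYP2D6 was gauged by loss of luminescence, since light produced tracks the luciferin generated from a proluciferin substrate. A 10 min room-temperature preincubation preceded 1 h NADPH-supported turnover.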

[16] = molecular target: Cytochrome P450 2C19 (Homo sapiens) (UniProt P33261); experiment: Cytochrome P450 Family 2 Subfamily C Member 19 (CYP2C19) small molecule antagonists: luciferase reporter qHTS assay (AID 1671197); further: series mostly up to about 120 µM; nearly all actives have a fitted effect of over 65% in size
Sequence of Cytochrome P450 2C19 (Homo sapiens) (P33261 whole entry, looked up): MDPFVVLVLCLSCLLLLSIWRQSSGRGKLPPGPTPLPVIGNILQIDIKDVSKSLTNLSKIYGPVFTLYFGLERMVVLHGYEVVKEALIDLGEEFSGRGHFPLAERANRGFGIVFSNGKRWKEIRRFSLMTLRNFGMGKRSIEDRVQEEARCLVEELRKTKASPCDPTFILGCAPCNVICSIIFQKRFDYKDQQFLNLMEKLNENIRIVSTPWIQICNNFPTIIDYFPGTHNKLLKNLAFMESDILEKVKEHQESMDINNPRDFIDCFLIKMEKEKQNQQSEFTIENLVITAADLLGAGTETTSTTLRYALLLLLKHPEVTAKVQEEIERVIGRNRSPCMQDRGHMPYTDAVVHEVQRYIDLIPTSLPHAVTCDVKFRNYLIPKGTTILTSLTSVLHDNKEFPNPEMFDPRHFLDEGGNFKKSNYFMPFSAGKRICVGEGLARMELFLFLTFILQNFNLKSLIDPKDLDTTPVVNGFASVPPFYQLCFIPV
Procedure, shortened: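 Inhibition of CYP2C19 was scored from loss of luminescence in a P450-Glo proluciferin substrate assay, NADPH-started and run 1 h at 37C, with ketoconazole as positive control.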

[17] = Caspase-3/7 induction in CHO-K1 cells by small molecules, qHTS assay (AID 1346980); further: nearly all actives have a fitted effect of over 15% in size
Procedure, shortened: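 Wild-type cells were seeded at 1,500 per well and settled 5 hr at 37 C, 5% CO2, then exposed to DMSO-dissolved compounds for 17 hr. Caspase-Glo 3/7 reagent was added, and luminescence was read after 30min at room temperature.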

[18] = molecular target: Nuclear receptor subfamily 1 group I member 2 (Rattus norvegicus) (UniProt Q9R1A7); experiment: Rat pregnane X receptor (rPXR) activation by small molecules, qHTS assay (AID 1346983); conditions: rPXR luciferase reporter cells, One-Glo luminescence, 24 h; max activation: active compounds read high; further: nearly all actives have a fitted effect of over 20% in size
Sequence of Nuclear receptor subfamily 1 group I member 2 (Rattus norvegicus) (Q9R1A7 whole entry, looked up): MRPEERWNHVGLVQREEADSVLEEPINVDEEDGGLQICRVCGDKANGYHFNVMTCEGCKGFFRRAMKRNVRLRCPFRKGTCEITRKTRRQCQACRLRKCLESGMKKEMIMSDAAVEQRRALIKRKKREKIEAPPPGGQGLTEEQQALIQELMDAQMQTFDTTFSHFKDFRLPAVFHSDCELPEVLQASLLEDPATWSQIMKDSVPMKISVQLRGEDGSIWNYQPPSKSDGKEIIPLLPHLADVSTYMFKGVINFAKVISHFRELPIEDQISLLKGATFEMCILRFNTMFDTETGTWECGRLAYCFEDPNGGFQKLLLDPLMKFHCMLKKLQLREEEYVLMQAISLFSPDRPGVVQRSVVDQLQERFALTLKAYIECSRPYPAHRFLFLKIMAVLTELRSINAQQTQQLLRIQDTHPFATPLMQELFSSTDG
Procedure, shortened: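 Cell-based rPXR luciferase reporter assay, 2,000 cells per well, rested 5hr at 37 C before compound addition in DMSO, then 24 hr at 37 C. One-Glo reagent was added and luminescence read after 30 min at room temperature.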

[19] = molecular target: Nuclear receptor subfamily 1 group I member 2 (Homo sapiens) (UniProt O75469); experiment: Human pregnane X receptor (PXR) activation by small molecules, qHTS assay (AID 1346985); further: nearly all actives have a fitted effect of over 40% in size
Procedure, shortened: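 DPX-2 cells (HepG2 co-transfected with a PXR response element and a CYP3A4-promoter luciferase construct) were seeded at 2,000 per well, rested 5 hr at 37C, then exposed to DMSO-dissolved compounds for 24 hr. Activation was read as luciferase luminescence.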

[20] = molecular target: Nuclear receptor subfamily 1 group I member 2 (Homo sapiens) (UniProt O75469); experiment: CYP3A4 induction through human pregnane X receptor (PXR) by small molecules, qHTS assay (AID 1346984); further: nearly all actives have a fitted effect of over 40% in size
Procedure, shortened: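 DPX-2 reporter cells; 24h cpd, 37C; Luciferin-IPA 3uM final x3h; One-Glo 30 min RT; lumi read.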
On the % scale 0 is the no-effect control and ±100 the full control effect.

CCCCCCCCCCCCSC
inactive: Potency [1] | Potency [2] | Potency [3] | Potency [4] | outcome [5] | outcome [6] | outcome [7] | outcome [8] | Potency [9] | Potency [10] | outcome [11] | Potency [12] | Potency [13] | Potency [14] | Potency [15] | Potency [16]

O=CN(CCO)CCO
inactive: Potency [1] | Potency [2] | Potency [3] | Potency [4] | outcome [5] | outcome [6] | outcome [7] | outcome [8] | Potency [10] | Potency [12] | outcome [17] | Potency [13] | Potency [14] | Potency [15]

Nc1ccn([C@@H]2O[C@H](CO)[C@@H](O)C2O)c(=O)n1 (some centres not stated)
inactive: Potency [1] | Potency [2] | Potency [3] | Potency [4] | outcome [5] | outcome [6] | outcome [7] | outcome [8] | Potency [9] | Potency [10] | outcome [11] | Potency [12] | Potency [13] | Potency [14] | max activation [18] -0.294% | Potency [19] | Potency [15]

NC(=O)Cc1cccc2ccccc12
inactive: Potency [1] | Potency [2] | Potency [3] | Potency [4] | outcome [5] | outcome [6] | outcome [7] | outcome [8] | Potency [10] | outcome [11] | Potency [12] | outcome [17] | Potency [13] | Potency [14] | Potency [16]

CN(C)C(=O)Oc1ccc[n+](C)c1
inactive: Potency [1] | Potency [2] | Potency [3] | Potency [4] | outcome [5] | outcome [6] | outcome [7] | Potency [10] | outcome [11] | Potency [12] | outcome [17] | Potency [13] | Potency [14] | max activation [18] -1.23% | Potency [20] | Potency [19] | Potency [16]

CO[C@@]1(NC(=O)C(C(=O)O)c2ccc(O)cc2)C(=O)N2C(C(=O)O)=C(CSc3nnnn3C)CO[C@@H]21 (some centres not stated)
inactive: Potency [1] | Potency [2] | Potency [3] | Potency [4] | outcome [5] | outcome [6] | outcome [7] | outcome [8] | Potency [9] | Potency [10] | Potency [12] | outcome [17] | Potency [13] | Potency [14] | max activation [18] -4.79% | Potency [20] | Potency [19] | Potency [15] | Potency [16]

CC1=NS(=O)(=O)c2cc(Cl)ccc2N1
inactive: Potency [1] | Potency [2] | Potency [3] | Potency [4] | outcome [5] | outcome [6] | outcome [7] | Potency [10] | outcome [11] | Potency [12] | outcome [17] | Potency [13] | Potency [14] | Potency [15] | Potency [16]

CNCC(O)c1ccc(O)c(O)c1 (configuration not stated)
inactive: Potency [1] | Potency [2] | Potency [3] | Potency [4] | outcome [5] | outcome [6] | outcome [7] | outcome [8] | Potency [10] | outcome [11] | Potency [12] | outcome [17] | Potency [13] | Potency [14]
